# BAZ2B block: blocks human BAZ2B; Q9UIF8; AlphaScreen BAZ2B-H3K14Ac peptide displacement; Potency, µM (highest dose often 114 µM), for the others: at the top dose activity change, negative = inhibition, most hits filed as inhibitors; 4.4% of 360,000 active; AID 504333; also: potency is read from the fitted curve at half-maximal effect; % is scaled to controls: 0 for no effect and ±100 for the full control effect; nearly all actives have a fitted effect of over 60% in size
#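 In this displacement format the biotinylated H3(5-23) peptide acetylated at Lys14 serves as ligand at 50 nM, with BAZ2B at 50 nM in PBS pH 7.4 containing 0.01% Tween-20. Donor and acceptor beads are 10 ug/mL final.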
# G9a block: blocks human histone lysine methyltransferase G9a; 8.8% of 350,000 active; Potency, µM (series often up to 102 µM), for the others: top-dose activity, negative = inhibition, actives largely listed as inhibitors; G9a H3K9 monomethylation, AlphaScreen, 2 h; Q96KQ7; also: potency is read from the fitted curve at half-maximal effect; % is scaled to controls: 0 for no effect and ±100 for the full control effect; nearly all actives have a fitted effect of over 75% in size
#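 Signal arises when biotinylated H3K9 peptide, once monomethylated, bridges streptavidin donor and antibody-captured acceptor beads. Enzyme at 20 nM was preincubated 15 min with test compounds; peptide 500 nM and SAM 20 uM then reacted for 2 h.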
# PI5P4K alpha inh: inhibitors of human PI5P4K alpha; P48426; PI5P4Kalpha enzyme, ADP-Glo luminescence, 60 min; hits give low values; max response, %; 1.2% of 330,000 active; AID 652105; active = max response of -50% or lower; inconclusive = between -30% and -50%; inactive = -30% or higher; also: value at the top dose of about 77 µM; % is scaled to controls: 0 for no effect and ±100 for the full control effect
#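 ADP-Glo luminescence end-point read after a 60 min room-temperature kinase reaction of PI5P4Kalpha plus substrate, initiated with ATP at 5 microM final. Buffer: 0.038 M HEPES pH 7.4, EGTA, 0.1% CHAPS, 5% DMSO.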
# JMJD2A Tudor: blocks the human JMJD2A Tudor domain | AlphaScreen JMJD2A-Tudor / H3K4me3 peptide binding | Potency, µM (doses to about 114 µM), for the others: at the highest dose activity change, negative = inhibition, most hits filed as inhibitors | 4.4% of 390,000 active; also: potency is read from the fitted curve at half-maximal effect; % is scaled to controls: 0 for no effect and ±100 for the full control effect; nearly all actives have a fitted effect of over 50% in size
# PLK1 PBD inh: inhibitors of human PLK1 polo-box domain binding; Potency, µM, without a hit: max response, negative = inhibition, usual class: inhibitors; Plk1 PBD binding of FITC phosphopeptide, fluorescence polarization; 2.8% of 360,000 active; also: potency is read from the fitted curve at half-maximal effect; series mostly up to about 57 µM; % is scaled to controls: 0 for no effect and ±100 for the full control effect; nearly all actives have a fitted effect of over 65% in size
# Target sequence (P53350 whole entry, looked up, the tested form may be a part): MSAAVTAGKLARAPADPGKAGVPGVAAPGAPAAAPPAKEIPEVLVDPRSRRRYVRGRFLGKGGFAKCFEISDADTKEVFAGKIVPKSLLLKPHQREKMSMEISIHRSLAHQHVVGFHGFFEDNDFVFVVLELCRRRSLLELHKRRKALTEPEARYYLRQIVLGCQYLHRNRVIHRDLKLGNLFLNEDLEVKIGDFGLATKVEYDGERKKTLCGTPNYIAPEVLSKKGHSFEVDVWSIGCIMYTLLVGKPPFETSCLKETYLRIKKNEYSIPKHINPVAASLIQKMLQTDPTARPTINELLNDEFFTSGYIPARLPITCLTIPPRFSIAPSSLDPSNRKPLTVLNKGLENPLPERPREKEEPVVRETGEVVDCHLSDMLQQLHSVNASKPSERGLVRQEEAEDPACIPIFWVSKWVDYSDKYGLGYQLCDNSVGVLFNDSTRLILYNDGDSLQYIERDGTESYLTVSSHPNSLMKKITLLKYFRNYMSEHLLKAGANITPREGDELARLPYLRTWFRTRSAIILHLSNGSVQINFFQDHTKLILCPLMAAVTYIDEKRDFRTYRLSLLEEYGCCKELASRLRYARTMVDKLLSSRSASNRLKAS
# HP1b binding inh: blocks HP1-beta chromodomain binding to methylated histone tails | P83916 | AlphaScreen HP1-beta / biotin-H3K9me3 peptide binding | Potency, µM (doses to about 114 µM), inactives show at the top dose activity change, negative = inhibition, most hits filed as inhibitors | 0.56% of 390,000 active; also: potency is read from the fitted curve at half-maximal effect; nearly all actives have a fitted effect of over 70% in size
# Target sequence (P83916 whole entry, looked up): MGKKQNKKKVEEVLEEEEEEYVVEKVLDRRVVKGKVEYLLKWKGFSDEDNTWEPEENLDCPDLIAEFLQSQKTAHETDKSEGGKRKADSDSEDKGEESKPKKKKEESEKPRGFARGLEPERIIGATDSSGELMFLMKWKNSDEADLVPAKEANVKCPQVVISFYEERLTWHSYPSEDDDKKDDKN
#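 AlphaScreen: HP1-beta (50 nM) preformed 30 min with biotin-H3(1-18)K9me3 peptide (50 nM) in PBS pH 7.4, 0.01% Tween-20. Compound added for 30 min at RT, then streptavidin donor/nickel chelate acceptor beads (10 ug/mL) for 30 min.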
# Numbers without * were called inactive; ? = inconclusive; . = no result shown; ! = not confirmed by another sample; [ ] = remark or other dose. Sampled rows, rich in hits. Any-hit rate of the full collection: about 12%. Unless noted, calls follow the shape of the dose curve; as a rule, active = well fitted curve in the direction sought with a large enough effect; inconclusive = small, poorly fitted or top-dose-only effect, or another doubt; inactive = no such curve, though single readings can be large; an effect the other way counts as inactive or inconclusive.
SMILES,BAZ2B block,G9a block,PI5P4K alpha inh,JMJD2A Tudor,PLK1 PBD inh,HP1b binding inh
O=C(Cc1ccccc1)N/N=C/c1cccn1-c1ccc([N+](=O)[O-])cc1,25.1µM*,7.08µM*,?,-32.9%,-9.3%,?
Cn1cccc1/C=N/NC(=O)c1cc2ccccc2cc1O,28.2µM*,-7.9%,-20.6,?,-1.0%,?
CN(C)c1cccc2c1c(NC(=O)Nc1ccccc1)nn2C,-33.2%,35.5µM*,-7.1,?,-26.0%,10.0%
O=S(=O)(/N=C(\c1ccccc1)N1CCOCC1)c1cccs1,7.3%,8.8%[12.7 µM],1.3,-9.4%,-1.0%,48.8%
CCc1nnc2n1N=C(c1ccc([N+](=O)[O-])cc1)CS2,-5.1%,35.5µM*,-4.8,-4.7%,-3.9%,36.8%
COc1ccc(OC)c(C=NNC(=O)c2ccc(NS(=O)(=O)c3cccs3)cc2)c1,.,.,?,-18.5%,-5.3%,20.2%
COc1ccc(OCCSc2nnc(CC(=O)Nc3cccc(Cl)c3Cl)n2C)cc1,-12.3%,3.16µM*,.,?,0.0%,8.1%
CC1(C(=O)Nc2ccc3c(c2)OCO3)CCN1C(=O)CCC1CCCC1 (configuration not stated),.,.,0.8,.,1.3%,.
CN(C)c1ccc(/C=N/NC(=O)CNC(=O)c2ccc3c(c2)OCCO3)cc1,-32.3%,?,?,-25.8%,-10.3%,28.6%
CCOc1ccc(NC(=O)COc2ccc(C(=O)NC(C)c3ccc(S(N)(=O)=O)cc3)cc2OC)cc1 (configuration not stated),8.7%,12.6%[59 µM],-5.5,-4.1%,4.2%,11.9%
COc1ccc(CCNCC(O)COc2cccc(C(C)=O)c2)cc1OC (configuration not stated),70.8µM*,4.2%,-1.4,25.1µM*,-15.5%,?
CCOC(=O)c1cc(OC(=O)c2cccc(Cl)c2)n(-c2ccccc2)n1,-21.4%,-3.5%[59 µM],.,?,.,18.1%
COc1cc2c(cc1OC)C(CC#N)=NC(C)(C)C2,-7.6%,?,-2.4,-20.3%,-3.2%,-4.7%
Cc1cc(C)cc(NS(=O)(=O)c2ccc3c(c2)C(C)(C)C(=O)N3C)c1,?,.,-2.8,?,26.7µM*,19.6%
O=C(CSc1nc2ccccc2c(=O)n1-c1ccccc1)N1CCC1,-17.8%,-5.2%,0.8,-10.2%,-0.8%,31.8%
CN(C)c1ncnc2c1NC1=C(S2)C(=NCCCC(=O)O)CC(C)(C)C1,?,?,-10.9,-18.2%,-27.5%,29.8%
COCCN(C(=O)c1ccc(C)c(S(=O)(=O)N2CCOCC2)c1)c1c(N)n(CC(C)C)c(=O)[nH]c1=O,.,.,-10.2,-13.5%,-6.3%,2.1%
FC(F)(F)c1cc(Cl)c2nnc(-c3cccnc3)n2c1,-2.6%,11.8%,3.6,-1.4%,-0.2%,16.8%
O=C(CCCSc1nc2ccccc2[nH]1)NCc1ccc(Cl)cc1,-2.5%,10µM*,3.5,-17.3%,?,43.3%
COc1ccc2[nH]c(=O)c(CNc3ccccc3)cc2c1,0.2%,35.5µM*,-19.3,-28.0%,?,14.1%
O=C(CCn1c2c(c3ccccc31)CCCC2)NNC(=O)c1ccc([N+](=O)[O-])cc1,-36.4%,15.8µM*,1.4,-32.3%,-1.4%,-5.4%
CCC(=O)N(C)C[C@@H]1Oc2ncc(Br)cc2C(=O)N([C@H](C)CO)C[C@H]1C,.,.,-5.3,.,-22.5%,.
Cc1ccc(S(=O)(=O)N2[C@@H](c3ccc(Cl)cc3)C(C(=O)O)=CC[C@H]2c2ccc(Cl)cc2)cc1,-30.5%,-2.7%[2.33 µM],0.5,-19.3%,?,12.0%
Cc1onc(-c2ccccc2Cl)c1C(=O)N1CCCCC1C (configuration not stated),-8.9%,-3.4%,-6.1,-17.5%,-9.6%,-18.7%
Cc1ccc(-c2cc[n+](Cc3ccccc3)cc2)cc1,-17.3%,-1.2%,-13.6,?,18.9µM*,-7.6%
SMILES,BAZ2B block,G9a block,PI5P4K alpha inh,JMJD2A Tudor,PLK1 PBD inh,HP1b binding inh
Cc1ccccc1C(=O)NC(=S)Nc1ccc(S(=O)(=O)N(C)c2ccccc2)cc1,-2.3%,10.8%[2.33 µM],-13.6,-15.8%[11.4 µM],26.7µM*,-21.3%
CCN(CC)CCOC(=O)c1ccc(NC(=O)c2cc3c(=O)n(CC)c4ccccc4c3s2)cc1,-8.9%,?,.,-23.6%,.,25.3%
CNC(=S)NNC(=O)c1ccc(=O)n(Cc2cccc(C(F)(F)F)c2)c1,-4.9%,-25.3%,?,?,2.99µM*,-7.9%
CC(C)(C)c1ccc(Oc2ccc(NC(=O)CCC(=O)OCC(=O)c3ccccc3)cc2)cc1,-1.5%,0.5%[59 µM],.,5.2%,.,25.5%
COc1cc(/C=N/NC(=O)c2ccc3ccccc3c2)ccc1Oc1ccc([N+](=O)[O-])cn1,-32.0%,1.78µM*,-1.2,25.1µM*,-11.4%,11.9%
O=C(N/N=C/c1ccc(F)cc1)c1cc(-c2ccccn2)nc2ccccc12,1.4%,-0.6%,-1.7,-11.7%,-1.3%,43.6%
NN=C1c2ccccc2C(=O)C1C(=O)C(c1ccccc1)c1ccccc1 (configuration not stated),.,.,-51.2*,?,15.1%,-7.2%
COc1ccc(NC2CCCN(C(=O)c3ccccc3N3CCOCC3)C2)cc1OC (configuration not stated),-22.8%,11.0%,-3.4,-3.4%,3.1%,19.8%
CC1=C(C(=O)OCc2ccccc2)C(c2ccccc2)NC(=O)N1CCCC(=O)O (configuration not stated),-4.4%,.,-76.6*,0.0%,-1.5%,63.4%
COCCn1nnnc1C(c1ccccc1)N1CCN(c2ccccc2)CC1 (configuration not stated),50.1µM*,?,-2.7,?,-4.6%,13.2%
O=C(NCc1n[nH]c(=S)n1-c1ccc(Cl)c(Cl)c1)c1ccc(S(=O)(=O)N2CCCCC2)cc1,-27.1%,8.91µM*,3.3,-28.6%,-11.1%,14.3%
Cc1oc(-c2ccc(C(=O)NCc3ccccc3)cc2)nc1CN1CCc2ccccc21,?,-3.2%[12.7 µM],.,?,.,-3.4%
NC(CO)C(=O)NNCc1ccc(O)c(O)c1O (configuration not stated),4.47µM*,1.41µM*,-54.2*,10µM*,6.7µM*,?
CCCN(CCC)C(=O)CC(c1ccccc1)c1ccco1 (configuration not stated),-25.6%,.,-0.6,-6.5%,-12.1%,32.9%
COc1cc(NC(=O)/C=C/c2ccccc2)c(C(=O)O)cc1OC,-5.5%,.,-28.8,-8.8%[11.4 µM],16.8µM*,-2.0%
O=c1c2ccccc2nc(SCc2cn3ccsc3n2)n1-c1ccccc1F,?,?,1.3,-23.3%,1.0%,11.6%
CC1(C)Cc2nc3sc(C(=O)O)c(N)c3cc2CS1,.,50.1µM*,.,.,.,.
Cc1ccc(C(=O)N/C(=C/C=C\c2ccccc2)C(=O)NCc2ccco2)cc1,-36.7%,44.7µM*,-1.4,-27.2%,-6.2%,3.7%
CC(C)Oc1ccc(CN2CCC2(C)C(=O)Nc2cccc(Oc3ccccc3)c2)cc1 (configuration not stated),.,.,21.7,.,3.8%,.
Cn1c(C(=O)NCCc2ccccc2)cc(=O)n(C)c1=O,-5.2%,23.3%[59 µM],0.9,-12.0%,23.8µM*,-16.2%
